We go through 14 molecules from PubChem BioAssay (Tox21).

A short description of test [1]: A CellTox Green Cytotoxicity Assay to monitor cytotoxicity in HEK293 cells - 40 hour (AID 1224871). Note: nearly all actives have a fitted effect of over 45% in size. The procedure, abridged:
(§1)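 HEK293 cells, 600/well, were preincubated 5 hours and then exposed to compounds at 37 C for up to 40 hours. A cell-impermeant cyanine dye staining dead-cell DNA was read by fluorescence at 0, 8, 16, 24, 32 and 40 h time points.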

Test [2] can be described thus: qHTS RealTime-Glo MT Cell Viability Assay in HEK293 cells - 16 hour (AID 1224872). Note: top concentration of the series differs between compounds; nearly all actives have a fitted effect of over 50% in size. An outline of the steps: (§2)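 HEK293 cells seeded with NanoLuc/prosubstrate reagent, rested 5 h at 37 C, then dosed and kept at 37 C up to 40 h. Nonlytic real-time luminescence from viable cells read at 0, 8, 16, 24, 32 and 40 h.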
The nature of test [3]: qHTS RealTime-Glo MT Cell Viability Assay in HepG2 cells - 8 hour (AID 1224873). Note: nearly all actives have a fitted effect of over 55% in size. The procedure, abridged: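 Real-time viability: cells seeded at 600 per well together with NanoLuc and cell-permeant prosubstrate, compounds added after 5 h incubation. Luminescence tracked at 0, 8, 16, 24, 32 and 40 h of exposure.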
Test [4] can be described thus: A CellTox Green Cytotoxicity Assay to monitor cytotoxicity in HEK293 cells - 24 hour (AID 1224875). Note: series mostly up to about 77 µM; nearly all actives have a fitted effect of over 45% in size. An outline of the steps:
as §1

Test [5] is described as follows: A CellTox Green Cytotoxicity Assay to monitor cytotoxicity in HepG2 cells - 16 hour (AID 1224876). Note: nearly all actives have a fitted effect of over 45% in size. An outline of the steps:
(§3)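 HepG2 cells, 600/well, preincubated 5 h with CellTox Green dye, then exposed to Tox21 compounds in DMSO at 37 C for up to 40 h. Dead-cell DNA fluorescence read at the indicated time point.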

A short description of test [6]: qHTS RealTime-Glo MT Cell Viability Assay in HepG2 cells - 32 hour (AID 1224877). Note: nearly all actives have a fitted effect of over 55% in size. The procedure, abridged:
(§4)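 HepG2 cells (600/well) were dispensed with RealTime-Glo reagents, incubated 5 h at 37 °C, then treated with compounds in DMSO for up to 40 h. Nonlytic NanoLuc luminescence reflecting viable cells was read at each stated time point.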

Test [7] in a line: A CellTox Green Cytotoxicity Assay to monitor cytotoxicity in HepG2 cells - 24 hour (AID 1224878). Note: nearly all actives have a fitted effect of over 45% in size. An outline of the steps: as §3
The nature of test [8]: A CellTox Green Cytotoxicity Assay to monitor cytotoxicity in HepG2 cells - 40 hour (AID 1224879). Note: nearly all actives have a fitted effect of over 40% in size. The procedure, abridged: as §3
Test [9] can be described thus: qHTS RealTime-Glo MT Cell Viability Assay in HEK293 cells - 0 hour (AID 1224880). Note: nearly all actives have a fitted effect of over 45% in size. Note: potency is the fitted concentration of half-maximal effect. The procedure, abridged: (§5)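 600 cells/well were plated with the nonlytic NanoLuc/prosubstrate reagent, pre-incubated 5 h, then given 23 nL of compound in DMSO. Incubation at 37 C for 40 h, with luminescence from viable-cell-reduced substrate read repeatedly from 0 h.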
Test [10] in a line: A CellTox Green Cytotoxicity Assay to monitor cytotoxicity in HEK293 cells - 32 hour (AID 1224881). Note: nearly all actives have a fitted effect of over 40% in size. An outline of the steps:
as §1

Test [11] can be described thus: A CellTox Green Cytotoxicity Assay to monitor cytotoxicity in HepG2 cells - 0 hour (AID 1224882). Note: nearly all actives have a fitted effect of over 35% in size. The procedure, abridged:
as §3

A short description of test [12]: A CellTox Green Cytotoxicity Assay to monitor cytotoxicity in HepG2 cells - 32 hour (AID 1224883). Note: nearly all actives have a fitted effect of over 50% in size. The procedure, abridged:
as §3

Test [13] is described as follows: A CellTox Green Cytotoxicity Assay to monitor cytotoxicity in HEK293 cells - 8 hour (AID 1224884). Note: nearly all actives have a fitted effect of over 35% in size. The procedure, abridged: as §1
Test [14] in a line: qHTS RealTime-Glo MT Cell Viability Assay in HepG2 cells - 16 hour (AID 1224885). Note: nearly all actives have a fitted effect of over 50% in size. The procedure, abridged:
as §4

Test [15] can be described thus: qHTS RealTime-Glo MT Cell Viability Assay in HEK293 cells - 8 hour (AID 1224887). Note: top concentration of the series differs between compounds; nearly all actives have a fitted effect of over 50% in size. An outline of the steps: as §5
Test [16] in a line: A CellTox Green Cytotoxicity Assay to monitor cytotoxicity in HEK293 cells - 16 hour (AID 1224888). Note: nearly all actives have a fitted effect of over 35% in size. The procedure, abridged: as §1
A short description of test [17]: qHTS RealTime-Glo MT Cell Viability Assay in HepG2 cells - 0 hour (AID 1224889). Note: nearly all actives have a fitted effect of over 50% in size. The procedure, abridged: as §4
The nature of test [18]: A CellTox Green Cytotoxicity Assay to monitor cytotoxicity in HepG2 cells - 8 hour (AID 1224890). Note: nearly all actives have a fitted effect of over 45% in size. The procedure, abridged: as §3
Test [19] can be described thus: qHTS RealTime-Glo MT Cell Viability Assay in HEK293 cells - 40 hour (AID 1224874). Note: nearly all actives have a fitted effect of over 50% in size. As to conditions: RealTime-Glo luminescence; max response: hits give low values. An outline of the steps: as §5
Test [20] in a line: qHTS RealTime-Glo MT Cell Viability Assay in HEK293 cells - 24 hour (AID 1224886). The procedure, abridged: as §2

A number with no mark means an inactive call. Results filed as inconclusive are left out. The source made the active and inactive calls. Calls come from the whole dose curve; as a rule, active = well fitted curve in the direction sought with a large enough effect in the repeat runs; inconclusive = weak or mixed curves; inactive = no such curve, though single readings can be large; an effect the other way counts as inactive or inconclusive.
% is set by controls: 0 for no effect and ±100 for the full control effect.

Take `Clc1nc2ccccc2nc1Cl`: the Potency entry in test [1], in [2], in [4], in [5], in test [6] and in [7] was “inactive” throughout. For the same molecule, the Potency entry in test [8], in test [9], in [10], in [11], in test [12] and in test [13] was “inactive” each time. Moreover, the Potency entry in test [15], in [16], in [17] and in test [18] was “inactive” each time. The call in test [3] and in [14] was inactive.

Take `C[C@H](N)C(=O)N[C@@H](C)C(=O)NC1[C@H]2CN(c3nc4c(cc3F)c(=O)c(C(=O)O)cn4-c3ccc(F)cc3F)C[C@@H]12` (stereo not given in full): the Potency result in test [1], in test [2], in test [4], in test [5], in test [6] and in test [7] was “inactive” throughout. Besides, the Potency entry in test [8], in test [9], in [10], in test [11], in [13] and in test [20] was “inactive” each time. Besides, the Potency entry in test [15] and in test [18] was “inactive” throughout. Moreover, the molecule was classed as inactive in test [3] and in test [14]. Further, the max response in test [19] was 0.749%.

Turning to `O=Cc1ccc(Cl)c([N+](=O)[O-])c1`, the Potency entry in test [1], in test [2], in test [4], in test [5], in test [6] and in test [7] was “inactive” each time. Further, the Potency entry in test [9], in test [10], in [11], in test [13], in test [15] and in test [17] was “inactive” throughout. Further, the Potency result in test [18] was “inactive”. Further, the outcome in [3] and in [14] was inactive.

As to `Nc1ncnc2c1ncn2[C@@H]1O[C@H](CO)[C@@H](O)[C@H]1O`, the Potency entry in [1], in test [2], in test [4], in test [5], in [6] and in test [7] was “inactive” each time. Moreover, the Potency entry in test [8], in test [9], in test [10], in [11], in test [13] and in [20] was “inactive” in each case. In addition, the Potency result in test [15], in test [16] and in [18] was “inactive” each time. In addition, the call in [3] and in test [14] was inactive. Also, in [19], the max response was 6.09%.

`CC(CC(C#N)(c1ccccc1)C(C)C)N(C)C` (stereo not given): the Potency entry in [1], in [2], in test [4], in test [5], in test [6] and in [7] was “inactive” in each case. Besides, the Potency result in test [8], in test [9], in test [10], in test [11], in [13] and in test [20] was “inactive” throughout. Also, the Potency result in test [15], in test [17] and in [18] was “inactive” in each case. In addition, the call in test [3] and in test [14] was inactive. The max response in [19] was 6.67%.

On to `O=S(=O)(O)c1cc(Cl)c(Cl)cc1Cl`, for which the Potency entry in test [1], in [2], in [4], in test [6], in test [8] and in test [9] was “inactive” in each case. Moreover, the Potency result in test [10], in test [11], in test [13], in test [20], in [15] and in [16] was “inactive” in each case. Besides, the Potency result in test [17] and in test [18] was “inactive” throughout. The call in test [3] and in test [14] was inactive. Moreover, the max response in [19] was -19.4%.

`Cc1cc(SC2=C(O)C[C@@](CCc3ccc(N)cc3)(C(C)C)OC2=O)c(C(C)(C)C)cc1CO`: the Potency entry in test [1], in [2], in test [4], in [5], in test [6] and in test [7] was “inactive” each time. Besides, the Potency result in [8], in [10], in test [11], in [13], in test [20] and in [15] was “inactive” in each case. For the same molecule, the Potency result in [18] is “inactive”. For the same molecule, the outcome in [3] and in test [14] was inactive. Further, the max response in test [19] is -1.78%. For the same molecule, in test [9], the Potency is 11 µM (active).

As to `O=P(c1ccccc1)(c1ccccc1)c1ccccc1`, the Potency entry in test [1], in test [2], in test [4], in [5], in [6] and in [7] was “inactive” each time. For the same molecule, the Potency result in test [8], in test [9], in test [10], in test [11], in test [13] and in [20] was “inactive” in each case. Also, the Potency entry in test [15], in test [17] and in [18] was “inactive” each time. Moreover, the molecule was called inactive in [3] and in test [14]. In addition, the max response in [19] was -19%.

For the molecule `O=c1[nH][nH]c2ccccc12`, the Potency entry in test [1], in [2], in [4], in [5], in test [6] and in test [7] was “inactive” throughout. The Potency result in [8], in test [9], in test [10], in [11], in test [12] and in [13] was “inactive” throughout. The Potency entry in [20], in test [15], in [16], in test [17] and in [18] was “inactive” each time. Further, the result in [3] and in [14] was inactive.

Turning to `CCOC(=O)CC(O)(CC(=O)OCC)C(=O)OCC`, the Potency result in test [1], in test [2], in test [4], in test [5], in [6] and in test [7] was “inactive” in each case. The Potency result in [8], in test [9], in test [10], in test [11], in test [12] and in test [13] was “inactive” in each case. Moreover, the Potency result in [15], in [17] and in test [18] was “inactive” each time. For the same molecule, the outcome in test [3] and in [14] was inactive.

As to `O=C(c1ccc(Cl)cc1)c1ccc(Cl)cc1`, the Potency result in test [1], in [2], in [4], in test [5], in [6] and in test [9] was “inactive” in each case. The Potency entry in [10], in test [11], in test [13], in test [20], in test [15] and in test [16] was “inactive” throughout. For the same molecule, the Potency entry in test [18] is “inactive”. Further, the result in [3] and in test [14] was inactive. Further, the max response in test [19] was -15%.

As to `CC(C)=CCC[C@H](C)CCO`, the Potency entry in test [1], in test [2], in test [4], in [5], in [6] and in test [7] was “inactive” each time. The Potency result in test [9], in test [10], in [11], in test [12], in [13] and in test [20] was “inactive” throughout. Further, the Potency result in test [15], in test [16] and in test [17] was “inactive” in each case. Also, the molecule was classed as inactive in test [3] and in [14]. Also, the max response in [19] was -1.49%.

Consider `O=C(N[C@@H](Cc1ccccc1)[C@@H](O)C(=O)N1C[C@@H](O)[C@@H](O)C1)c1cc2cc(Cl)ccc2[nH]1`, for which the Potency entry in test [1], in [2], in test [4], in [6], in [9] and in [10] was “inactive” in each case. Moreover, the Potency result in test [11], in test [13], in test [15], in test [16] and in test [17] was “inactive” throughout. Also, the result in test [3] and in [14] was inactive.

As for `CC(=O)Nc1cccc(N)c1`, the Potency entry in [1], in test [2], in test [4], in test [5], in [6] and in [7] was “inactive” in each case. For the same molecule, the Potency entry in test [8], in test [9], in test [10], in test [11], in test [13] and in test [20] was “inactive” in each case. Besides, the Potency result in [15], in [16], in [17] and in [18] was “inactive” each time. Besides, the outcome in [3] and in test [14] was inactive. In addition, the max response in [19] was 15%.
